High-throughput results from PubChem.
A selection: hits, their analogues and other compounds. The true share with any hit is near 6.2%.
Lassa entry inh: blocks Lassa virus binding to or entry into cells; Potency, µM (doses to about 37.9 µM), for the others: at the top dose activity change, negative = inhibition, most hits filed as inhibitors; AID 540256; actives 1.2% (n = 300,000); Lassa virus pseudotype entry inhibition, cell reporter; calls by dose curve; tested in HEK293 cells; further: potency means the concentration at half of the fitted maximal effect; nearly all actives have a fitted effect of over 50% in size
FMDV inh: foot and mouth disease virus antiviral activity; actives 1.2% (n = 410,000); FMDV antiviral cell-based qHTS; Potency, µM (highest dose often 57.9 µM), without a hit: at the highest dose activity change, negative = inhibition, most hits filed as inhibitors; calls by dose curve; tested in HEK293T cells; further: read-out not given here; potency means the concentration at half of the fitted maximal effect; nearly all actives have a fitted effect of over 45% in size
HCMV antiviral: blocks human cytomegalovirus replication; HFF cells, HCMV-luciferase reporter, 72 h; active compounds read low; activity change, negative = inhibition, % at 57.5 µM; actives 4.5% (n = 410,000); AID 1259415; in the data active means activity change below about -60%; inconclusive means no clear call, values can overlap the other calls; inactive means above about -39%
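Luciferase read-out from HCMV-luciferase-infected HFFs (MOI 1 PFU/cell) 72 h post infection at 37C; compounds added after 16 h cell attachment; activity normalized between buffer-only basal and Salinomycin (10uM) inhibitor controls.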
MARV entry inh: inhibitors of Marburg virus binding or cell entry; Marburg virus pseudotyped entry inhibition, cell reporter; Potency, µM (series often up to 37.8 µM), inactives show at the highest dose activity change, negative = inhibition, actives largely listed as inhibitors; AID 540276; actives 1.8% (n = 300,000); calls by dose curve; tested in HEK293 cells; further: potency means the concentration at half of the fitted maximal effect
The depositor's hits bear a star; ? = inconclusive; nt = no result shown; ! = not confirmed by another sample; [ ] = dose if it differs, or a comment. On the % scale 0 is the no-effect control and ±100 the full control effect.

SMILES	Lassa entry inh	FMDV inh	HCMV antiviral	MARV entry inh
O=S(=O)(c1cccs1)N1CCN(C/C=C/c2ccccc2)CC1	-15%	-11%	-14	-16%[46.1 µM]
COc1ccc(NS(=O)(=O)c2cccc(NC(=O)CCC(=O)c3ccc(Cl)cc3)c2)cc1	?	?	-83*	?
O=C(COC(=O)Cc1ccsc1)NC(c1ccccc1)c1ccccc1	7%	0%	-7	14%
CC(=O)OCCCNc1cc(Sc2ccc(Cl)cc2)c2nonc2c1[N+](=O)[O-]	15%	32µM*	32	7%
COc1ccc(OC2CCN(S(=O)(=O)c3ccc(OC)cc3)CC2)cc1	?	?	?	-29%[46.1 µM]
CCc1c(C)nc2ncnn2c1NCCc1ccc(Cl)cc1	?	14µM*	?	?
O=c1[nH]c(=O)n(C2OC(CO)C(O)C2O)cc1F (stereo not drawn)	2µM*	5%	nt	?
COc1ccc(Br)cc1S(=O)(=O)n1c([N+](=O)[O-])cnc1C	nt	-14%	-23	nt
Cc1onc(NC(=O)CSCC(=O)O)c1Br	-15%[46.1 µM]	1%	-73*	7%[46.1 µM]
COc1ccc(Cl)cc1C(=O)Nc1nc2ccccc2[nH]1	?	11µM*	1	?
CCCc1ccc(-c2ccc(C(=O)O)cc2)nc1	12µM*	nt	42	?
O=C(Nc1ccccc1C(=O)Nc1ccccc1)c1cccs1	3%[46.1 µM]	3%	?	?
Cc1ccc(CN2CCN(Cc3c(C)nn(C(C)C)c3C)CC2CCO)o1 (stereo not drawn)	nt	-2%	-99*	nt
Cc1nc(SCC(=O)Nc2cccc(Cl)c2)n[nH]1	7%	0%	-9	13%
Cc1ccnc2c1ccc1ccccc12	nt	13%	-6	nt
CCCOc1ccc(/C=N/Nc2cc(N3CCOCC3)ncn2)c(O)c1	nt	-15%	-101*	nt
C/C(=N\NC(=O)CCCNc1ccc(C)cc1)c1ccccn1	-20%	-28%	-67*	6.5µM*
Cn1nc(-c2ccccn2)nc2c(=O)n(C)c(=O)nc1-2	nt	1.3µM*	-101*	nt
COc1ccc(N2CCN(CCCn3c(=S)[nH]c4ncccc4c3=O)CC2)cc1	?	18%	?	4.1µM*
COc1cccc(CC(=O)OCC(=O)N(C)CC(=O)Nc2ccc(Cl)c(C(F)(F)F)c2)c1	20%[46.1 µM]	0%	-2	3%
CCOC(=O)N/N=C/c1c(C)c(C(=O)c2ccc(F)cc2)n2ccccc12	0%	14%	?	8%[46.1 µM]
O=C(N/N=C1\CCSc2ccc(F)cc21)c1cccnc1	nt	10%	-19	nt
CC(C)OCCCNC(=O)c1c2c(nc3ccccc13)C(=O)N(C1CCCCC1)C2	10%[46.1 µM]	-3%	4	nt
COC(=O)c1ccsc1NC(=O)c1ccc(Cl)s1	nt	-3%	54	nt
COc1ccc(CC(=O)NNC(=S)Nc2ccccc2)cc1Cl	9%	-5%	-70*	-3%
SMILES	Lassa entry inh	FMDV inh	HCMV antiviral	MARV entry inh
O=C(O)c1ccccc1C(=O)Nc1ccc(Oc2cccc3ccccc23)cc1	?	?	-64*	?
COc1cc2c(cc1OC)CN(CC(=O)Nc1ccc(Cl)cc1Cl)CC2	?	-17%	?	-1%
O=C(Cc1ccc(F)cc1)N1CCC2(CC1)NCCc1[nH]cnc12	nt	-9%	5	nt
Cc1ccccc1NC(=O)NC1(C(=O)NCC2CCCO2)CCCCC1 (stereo not drawn)	9%	-1%	1	0%[46.1 µM]
Cc1noc(C)c1CSCC(=O)N(CC(C)C)c1c(N)n(Cc2ccccc2)c(=O)[nH]c1=O	?	-12%	3	-6%
CSc1ccc(CN(C)CC(=O)NCc2ccccc2)cc1	?	-21%	-63*	-1%[46.1 µM]
Nc1nc(=O)n(C2OC(CO)C(O)C2O)cc1F (stereo not drawn)	nt	-4%	-99*	nt
CCOc1ccc(N(C)S(=O)(=O)c2cc(-c3cc(C)no3)ccc2C)cc1	nt	20µM*	0	nt
CCCCNC(=S)NCC(c1ccccc1)c1c[nH]c2ccccc12 (stereo not drawn)	?	4%	?	?
CN(C)c1ccc(/C=N/Nc2nncc3ccccc23)cc1	?	7.9µM*	40	?
COC(=O)/C(=C/c1cccc([N+](=O)[O-])c1)NC(=O)c1ccc(OC)cc1	?	-2%	-31	0%
O=C1NC(=S)NC(=O)C1=Cc1cccc2cc3ccccc3cc12	nt	10µM*	-94*	nt
O=C(Cn1ncc(Cl)c(Cl)c1=O)N1CCN(Cc2ccccc2)CC1	nt	?	-83*	nt
CC(C)Cn1c(-c2ccco2)n[nH]c1=S	-11%	2%	1	5%
CCOc1ccc(CNC(=O)CCCn2nc(CC)n3c(cc4occc43)c2=O)cc1	nt	-11%	-60*	nt
CCOC(=O)C1=C(C)Nc2ccccc2N/C1=N\S(=O)(=O)c1ccc(Cl)cc1	nt	?	-35	nt
COc1ccc(-c2cc(C(F)(F)F)nc(N3CCCCC3)n2)cc1OC	?	-24%	4	?
Cn1cnnc1SCC(=O)N1CCN(C(=O)c2ccco2)CC1	6%	-8%	-21	-4%[46.1 µM]
OCCN1CCN(CC/C=C2/c3ccccc3CSc3ccccc32)CC1	nt	-16%	-22	nt
Cc1ccc(C)c(S(=O)(=O)N2CCN(C(=O)C(C)Sc3ccccc3)CC2)c1 (stereo not drawn)	?	-27%	-4	2%
CC(C)c1nc(N2CCN(C(=O)c3ccccc3)CC2)c(C#N)c2c1COC(C)(C)C2	?	-25%	-5	12µM*
CC(=O)Nc1cccc(N(C)C)c1	-11%	-15%	30	-8%
CC(=O)Oc1ccc(OC(C)=O)c(SCCCCCN2CCOCC2)c1	?	?	?	16µM*
Cc1cc(F)ccc1S(=O)(=O)Nc1ccccc1C(=O)Nc1ccccc1-c1nc2ccccc2[nH]1	11µM*	0%	nt	?
COc1ccccc1NC(=O)CN1CCN(CC(=O)Nc2ccc(Cl)c(C(F)(F)F)c2)CC1	?	?	0	?
SMILES	Lassa entry inh	FMDV inh	HCMV antiviral	MARV entry inh
CCOC(=O)Nc1ccc2c(c1)N(C(=O)CN(C)C)c1ccccc1S2	nt	-12%	4	nt
Cc1ccc(C(=O)Nc2ccc(C(=O)OCc3cc(=O)n4ccsc4n3)cc2)cc1	18%[46.1 µM]	7%	20	nt
OCC1(Cc2ccc(F)cc2)CCCN(Cc2ccc(F)cc2Cl)C1 (stereo not drawn)	?	?	-21	?
CSc1cccc(NC(=O)C(C)C)c1	19%	-15%	-8	1%
CCOc1ccccc1N(C(=O)c1ccco1)C(C(=O)NC1CCCC1)c1cccs1 (stereo not drawn)	-12%[46.1 µM]	15%	-63*	?
CC(C)(C)C(=O)Nc1nc2cc3c(cc2s1)OCO3	nt	0%	-73*	nt
COc1ccccc1CNC(=O)CSCc1cnn(-c2ccccc2)c1-n1cccc1	?	?	38	-17%
O=C(c1ccccc1)N1CCc2ccccc21	4%	-4%	6	13%
CCOC(=O)N1CCN(C(=O)COC(=O)c2ccc(N(C)C)cc2)CC1	2.5µM*	-11%	-26	22%
Cc1c(CC(=O)NCCCCCC(=O)O)c(=O)oc2cc3c(cc12)CCC(C)(C)O3	-23%	-16%	-15	?
